In PubChem BioAssay (EPA / NIEHS):
Inconclusive results are not listed. Active and inactive are the calls of the source. The calls were made as follows: active = hit-call score of the fitted dose curve at least 0.9, where 1 is the maximum; inconclusive = response in the unintended direction; inactive = score below 0.9.

Target: THRB (gene 7068) (UniProt P10828)
Test: TOX21_TRB_BLA_Antagonist_Followup_ratio: Tox21 Thyroid Hormone Receptor beta Antagonism Beta-lactamase (BLA) Follow-Up Assay, Ratio (AID 2283958)
Source text: The GeneBLAzer TRb-UAS-bla HEK293T assay kit for human TRb (ThermoFisherScientific Catalog No. K1684) was used as a secondary assay for specificity (TRb-bla).This assay contained the ligand-binding domain (LBD) of the human TRb fused to the DNA-binding domain of GAL4 stably integrated in the GeneBLAzer UAS-bla HEK293Tcell line. The reporter gene, b-lactamase, is under the transcriptional control of a UAS that binds the GAL4 DNA-binding domain. A cell viability assay was run in parallel for these cells as well using the CellTiter-Glo viability assay kit.TOX21_TRB_BLA_Antagonist_Followup_ratio is an assay readout measuring reporter gene via receptor activity and designed using inducible reporter (beta lactamase induction) detected with GAL4 b-lactamase reporter gene. The signal is derived from the ratio of cleaved (ch2) to uncleaved (ch1) reporter gene substrate used as the measure of target activity.Data from the assay component TOX21_TRB_BLA_Antagonist_Followup_ratio was analyzed into 1 assay endpoint. This assay endpoint, TOX21_TRB_BLA_Antagonist_Followup_ratio, was analyzed in the positive analysis fitting direction relative to DMSO as the negative control and baseline of activity. Using a type of inducible reporter, loss-of-signal activity can be used to understand changes in the reporter gene as they relate to the gene THRB. Furthermore, this assay endpoint can be referred to as a primary readout, because this assay has produced multiple assay endpoints and this ratio serves a reporter gene function to understand target activity. To generalize the intended target to other relatable targets, this assay endpoint is annotated to the nuclear receptor intended target family, where the subfamily is non-steroidal.
Cell Media Required: Growth (90% DMEM/F-12, 10% Fetal Bovine Calf Serum, 100U/ml Penicillin, 100 ug/ml Streptomycin), Assay (10ng/mL sodium selenite, 10 ug/mL humanapo-transferrin, 10 uM ethanolamine, 10 ug/mL insulin, 500 ug/mL bovine serum albumin (BSA))Assay Protocol: TRb-bla cells were dispensed at 3,000 cells/well in 5 uL of the assay medium containing phenol red-free DMEM with 2% charcoal-stripped FBS in 1,536-well black-wall/clear-bottom plates using an FRD. After 5-h incubation at 37C/5% CO2 for cell attachment to the well bottom, 23nL of follow-up compounds dissolved in DMSO, 11 concentrations in triplicate, and the positive control (T3; agonist format) were transferred to the assay plates using a Pintool station. The assay plates were incubated at 37C/5% CO2 for 18h. One microliter LiveBLAzer FRET-B/G CCF4-AM substrate was added to each well using an FRD. After 2-h incubation at room temperature, the fluorescence intensity was measured using an Envision plate reader. Data were expressed as the ratio of 460:530nm. The cytotoxicity of the compounds was measured in the same plates by adding 4 uL of CellTiter-Glo reagent to each well and incubating the plates at room temperature for 30 min. The luminescence intensity was measured using a ViewLux plate reader.For the luciferase reporter gene assay, 5 uL/well (agonist format) and 4 uL/well (antagonist format) ONE-Glo reagent (Promega Corporation) was added using an FRD and after 30-min incubation at room temperature, the luminescence intensity was measured using a ViewLux plate reader. Data were expressed as relative fluorescence units (cell viability assay) and relative luminescence units (luciferase reporter assay).

THRB (gene 7068), sequence (P10828 whole entry, looked up): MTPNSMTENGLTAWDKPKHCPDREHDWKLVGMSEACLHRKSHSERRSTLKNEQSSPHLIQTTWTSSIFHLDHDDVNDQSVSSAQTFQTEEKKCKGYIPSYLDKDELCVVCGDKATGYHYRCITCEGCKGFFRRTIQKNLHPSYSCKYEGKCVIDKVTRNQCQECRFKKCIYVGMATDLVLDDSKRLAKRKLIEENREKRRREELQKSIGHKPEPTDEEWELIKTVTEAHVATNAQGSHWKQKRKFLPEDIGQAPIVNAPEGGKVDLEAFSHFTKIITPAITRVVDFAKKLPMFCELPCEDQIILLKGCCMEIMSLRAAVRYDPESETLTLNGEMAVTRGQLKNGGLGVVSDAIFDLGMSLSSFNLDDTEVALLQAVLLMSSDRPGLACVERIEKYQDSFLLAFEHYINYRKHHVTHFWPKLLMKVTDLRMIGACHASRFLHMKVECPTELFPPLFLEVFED

Row | Structure (SMILES) | AC50 | outcome
1 | CC[C@]1(O)CC[C@H]2[C@@H]3CCC4=CCCC[C@@H]4[C@H]3CC[C@@]21C | 11.6 µM (active) | –
2 | CCN(CC)CCO[C@H]1CC[C@@]2(C)C(=CC[C@@H]3[C@@H]2CC[C@]2(C)C(=O)CC[C@@H]32)C1 | – | inactive
3 | COc1cc([C@@H]2c3cc4c(cc3[C@@H](O)[C@H]3COC(=O)[C@H]23)OCO4)cc(OC)c1O | 0.653 µM (active) | –
4 | C=CC[C@]1(O)CC[C@H]2[C@@H]3CCC4=CC(=O)CCC4=C3C=C[C@@]21C | – | inactive
5 | CC(=O)[C@H]1CC[C@H]2[C@@H]3CC[C@@H]4C[C@H](O)CC[C@]4(C)[C@H]3CC[C@]12C | – | inactive
6 | C[C@]12CC[C@H]3[C@@H](CCC4=C(Cl)C(=O)CC[C@@]43C)[C@@H]1CC[C@@H]2O | – | inactive
7 | CN1C(=O)[C@@H](NC(=O)c2cc3ccccc3[nH]2)N=C(c2ccccc2)c2ccccc21 | 10.7 µM (active) | –
8 | CC[C@H]1C[C@H]2[C@@H]3CCC4=CC(=O)CC[C@@H]4[C@H]3CC[C@]2(C)[C@H]1O | – | inactive
9 | O=C1OC2(c3cc(Br)c(O)cc3Oc3c2cc(Br)c(O)[c]3[Hg])c2ccccc21 (stereo unspecified) | – | inactive
10 | O=C(N[C@@H]1N=C(c2ccccc2F)c2cccc3c2N(CC3)C1=O)c1cc2ccccc2[nH]1 | – | inactive
11 | COC1=CC(=O)O[C@@H](/C=C/c2ccc3c(c2)OCO3)C1 | – | inactive
